Pf growth 48h – P. falciparum growth inhibition at 48 hours (one generation) | 310,000 compounds, 5.9% hits | P. falciparum luciferase growth in erythrocytes, 48 h | Potency, µM (titrated, usually from 28.7 µM), for the others: at the top dose activity change, negative = inhibition, actives largely listed as inhibitors; also: potency is read from the fitted curve at half-maximal effect; % is scaled to controls: 0 for no effect and ±100 for the full control effect
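In quantitative HTS format, infected erythrocytes bearing luciferase-reporter parasites were treated for a single generation at 37 C. Luminescence after adding detection reagent served as the growth measure.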
Cycloheximide cs – counter-screen hit for Shiga toxin inhibitors, cycloheximide. max response, %. cell reporter, cycloheximide protein synthesis inhibition counterscreen. 300,000 compounds, 12% hits; in the data active = max response mostly above about 13%, no sharp cut-off; inactive = mostly below about 14%; also: read at 38.3 µM for the half of the compounds with a filed dose; 0% is about no effect
LASV entry inh – blocks Lassa virus binding to or entry into cells | Lassa virus pseudotype entry inhibition, cell reporter | Potency, µM (titrated, usually from 37.9 µM), for the others: at the highest dose activity change, negative = inhibition, hits mostly inhibitors | 300,000 compounds, 1.2% hits | AID 540256; calls by dose curve; tested in HEK293 cells; also: potency is read from the fitted curve at half-maximal effect; % is scaled to controls: 0 for no effect and ±100 for the full control effect; nearly all actives have a fitted effect of over 50% in size
Shiga inhibitor – blocks Shiga toxin action in Vero cells | Vero cells, Shiga toxin protein synthesis inhibition reporter | inhibition, % at 38.7 µM | 290,000 compounds, 9.2% hits; in the data active = inhibition mostly above about 28%, no sharp cut-off; inactive = mostly below about 43%; also: 0% is about no effect
Pf growth 96h – P. falciparum growth inhibition at 96 hours; P. falciparum luciferase reporter growth, 96 h; Potency, µM (doses to about 28.7 µM), for the others: at the top dose activity change, negative = inhibition, hits mostly inhibitors; 320,000 compounds, 6.9% hits; AID 504834; also: potency is read from the fitted curve at half-maximal effect; % is scaled to controls: 0 for no effect and ±100 for the full control effect
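Readout is luminescence from an integrated firefly luciferase in P. falciparum. Red cells, 2% hematocrit and 0.05% parasitemia final, were cultured with compound through two parasite generations (96 hours) at 37 C, 5% CO2.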
MARV entry inh – blocks Marburg virus binding to or entry into cells. Marburg virus pseudotyped entry inhibition, cell reporter. 300,000 compounds, 1.8% hits. Potency, µM (highest dose often 37.8 µM), for the others: top-dose activity change, negative = inhibition, actives largely listed as inhibitors; calls by dose curve; tested in HEK293 cells; also: potency is read from the fitted curve at half-maximal effect; % is scaled to controls: 0 for no effect and ±100 for the full control effect
* = called active by the depositor; ? = inconclusive; · = no result given; ! = not active in a repeat; [ ] = another dose, or the depositor's remark. Compounds with a hit are over-represented: about 19% of the library has one in this group of screens. Unless noted, calls follow the shape of the dose curve; as a rule, active = well fitted inhibition curve with a large enough effect; inconclusive = small, poorly fitted or top-dose-only effect, or another doubt; inactive = no such curve, though single readings can be large or run the other way.

SMILES | Pf growth 48h | Cycloheximide cs | LASV entry inh | Shiga inhibitor | Pf growth 96h | MARV entry inh
O=C(CS(=O)(=O)c1ccccc1)c1ccc2c(c1)OCCO2 | 274.4% | 45.1* | 1.1% | 58.4* | ? | 2.7%
N#Cc1ccccc1NCc1ccccc1 | 21.7% | -0.7 | ? | -8.5 | ? | 8.0%
COc1ccccc1-c1cnn2c(NC3CCCC3)cc(C)nc12 | 29.8% | 38.2* | -0.6%[46.1 µM] | 124.6* | ? | ?
COCC(C)NCc1cccc2ccccc12 (stereo not given) | 17.4% | -1.7 | 9.1% | -10.1 | 4.65µM* | -10.0%
O=C(CN1CCC(NC(=O)c2ccco2)CC1)Nc1cccc2ccccc12 | ? | 1.3 | 8.3% | -2.4 | 10.4µM* | 1.7%
N/C(=N\c1nc(CSc2ccc(Cl)cc2)cc(=O)[nH]1)Nc1ccccc1C(F)(F)F | 13.1µM* | -2.3 | · | -3.5 | ? | ·
Cc1noc(C)c1COc1ccc(C(=O)OCC(=O)NC(=O)C2COc3ccccc3O2)cc1 (stereo not given) | 10.1% | -2.7 | ? | 34.8 | · | -4.0%
COc1ccc(S(=O)(=O)N2CCN(C)CC2)cn1 | ? | 11.4 | -9.7%[46.1 µM] | -8.2 | ? | -3.7%[46.1 µM]
NC(N)=Nc1nc(CSCC/C(N)=N/S(N)(=O)=O)cs1 | -0.9% | -3.3 | 14.9% | -12.6 | 4.26µM*! | ?
O=C(CN(C(=O)Cn1nnc(-c2cccs2)n1)c1ccc2c(c1)OCCO2)NC1CCCCC1 | -21.6% | 32.1* | 13.4% | 56.2* | -8.0% | 3.1%
Cn1cc(SCC(=O)NCc2ccc(F)cc2)c2ccccc21 | 10.4% | 8.9 | · | -13.7 | 40.0% | -10.3%[46.1 µM]
Oc1[nH]c2ccccc2c1N=Nc1ccccc1 | 112.9% | 43.5* | 15.3% | 104.1* | 165.0% | 17.9%[46.1 µM]
CCCCN(C)CC(O)Cn1cc(/C=C/C(=O)c2ccc(OC)c(OC)c2)c2ccccc21 (stereo not given) | · | · | ? | · | · | 4.47µM*
Cc1onc(-c2ccccc2)c1C(=O)Nc1ccc(Br)cc1Cl | 14.7µM* | -2.4 | 0.0% | 6.8 | 2.2% | 9.4%
S=C(NCC1CCCO1)N1CCN(c2ccccc2)CC1 (stereo not given) | 30.8% | -3.0 | 0.1% | -4.7 | 4.65µM* | ?
O=C(CCn1nnc2ccccc21)Nc1nnc(COc2ccccc2F)s1 | · | -4.1 | 0.2% | -12.5 | 37.2% | 4.6%
CCC(C)[C@H](NC(=O)[C@@H]1Cc2ccccc2CN1)C(=O)Nc1ccc2c(c1)OCO2 (stereo not given in full) | ? | 29.7* | · | 38.5* | ? | ·
Cc1c(/C=N/NC(=O)CNc2ccccc2)c2ccccn2c1C(=O)c1ccc(Cl)cc1 | 3.29µM* | -0.6 | ? | -23.1 | 3.29µM* | ?
CCCCNC(=O)CSc1nc2ccc(Nc3nc(N4CCOCC4)nc(N4CCOCC4)n3)cc2s1 | ? | 1.5 | · | 0.9 | 8.28µM* | ·
CCOc1cc(C(=O)N2CCn3c4c(c5cc(C)ccc53)CCCC42)cc(OCC)c1OCC (stereo not given) | · | · | 0.4%[46.1 µM] | · | · | 4.9%[46.1 µM]
COC(=O)C1=C(c2ccc(C(C)=O)cc2)C[C@@H]2CC[C@H]1N2C(=O)NCC1CC1 | 22.3% | · | · | · | 7.5% | ·
CCOC(=O)C1CCCN(c2ncnc3c2oc2ccccc23)C1 (stereo not given) | 49.5% | 17.5* | ? | 47.2 | 56.4% | 4.0%
Cc1ccccc1CSCc1ccc(C(=O)NCCc2ccccc2)o1 | · | · | 15.3%[46.1 µM] | · | · | ·
COc1ccccc1-c1noc(CCC(=O)NC2CCCC2)n1 | -1.5% | -0.8 | -2.0%[46.1 µM] | -4.1 | 2.62µM* | 16.5%[46.1 µM]
N#CCC(=O)N/N=C/c1ccc(Cl)cc1 | 141.2% | -2.5 | 1.8% | -3.0 | 172.5% | -1.1%[46.1 µM]
COC(=O)[C@@H]1Cc2c([nH]c3ccccc23)C(C)(C)N1C(=O)CCl | 11.7µM* | 18.3 | 7.94µM* | 17.5 | ? | 7.08µM*
CCn1cc([N+](=O)[O-])c(C(=O)Nc2ccn(C34CC5CC(CC(C5)C3)C4)n2)n1 | 0.9% | -2.4 | 1.7% | -1.2 | -1.2% | ?
CC(C)C(=O)Nc1ccc(Cc2ccc(NC(=O)C(C)C)c(O)c2)cc1O | · | 2.9 | -2.3% | -10.1 | -8.2% | 3.4%
Cc1cccc(C(=O)O/N=C(\N)c2ccccn2)c1 | -113.6% | -5.8 | ? | -6.0 | ? | ?
O=C(O)COn1c(-c2ccccc2)nc2ccc(Cl)cc21 | 0.8% | 21.5* | 1.4%[46.1 µM] | 39.7 | 32.0% | ?

Screens from PubChem.
